Source: PubChem BioAssay AID2732 (Emory University Molecular Libraries Screening Center, 2010)
Among all 220,000 compounds or so, about 8,200 (3.7%) were called active. The entries come from a sample that favours actives as a whole. Values without a mark were called inactive.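 Rule for the calls: active = compounds that reduced the stress-induced luciferase reporter signal by more than about 70% of percent inhibition (limit read from the data); inactive = the rest.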

assay: inhibitors of CHOP promoter induction, primary screen, cell-based, unfolded protein response, luciferase reporter (AID 2732); conditions: CHO-K1 CHOP-promoter luciferase, tunicamycin-induced, 15-18 h; at 10 µM; active compounds read high;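 note: 0% = tunicamycin plus vehicle and 100% = wells without tunicamycin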

| SMILES | inhibition |
| --- | --- |
| O=C(NCC(c1cccs1)N1CCOCC1)c1cc(-c2ccccn2)nc2ccccc12 (stereo not given) | 7.03% |
| Cn1c(=O)c2c(nc(SCC(=O)Nc3ccccc3N3CCCCC3)n2C)n(C)c1=O | 21.7% |
| O=C(O)c1ccc(NC(=O)c2cccs2)cc1 | 28.8% |
| O=C(NC1CC1)c1ccc(-c2ccccc2)cc1 | -3.76% |
| C/C(=N/NC(=O)c1ccn(C)n1)c1ccncc1 | 12.5% |
| S=C(Nc1cccc(Cl)c1)Nc1ccc2cn[nH]c2c1 | -22.9% |
| Cc1cc(C)nc(NC(=O)/C=C/c2ccc(Cl)cc2)n1 | 8.16% |
| Cc1ccc(NC(=O)/C(=C\c2ccccc2)NC(=O)c2ccco2)cc1 | 10.2% |
| Cc1nc(SCC(=O)c2ccccc2)c([N+](=O)[O-])[nH]1 | 7.53% |
| Cc1sc2nc(CSCC(=O)Nc3c(Cl)cccc3Cl)[nH]c(=O)c2c1C | 0.31% |
| Cc1nc(SCC(=O)Nc2cc(C)on2)c2c(C)c(C)sc2n1 | 69.6% |
| COc1ccc(-n2cnnc2SCC(=O)Nc2cccc([N+](=O)[O-])c2)cc1 | 5.96% |
| O=C(O)c1cccc(NC(=O)c2cc(-c3cccc(Cl)c3)nc3ccccc23)c1 | -25% |
| COc1cc2c(cc1/C=C1/NC(=O)N(c3ccccc3)C1=O)OCO2 | -2.61% |
| CCOCCn1c(-c2ccccc2)nc2ccccc21 | 5.67% |
| NC(=O)C1CCN(Cc2nc3c(Br)cc(Br)cc3c(=O)[nH]2)CC1 | 13.6% |
| COc1ccc(-c2csc(N3CCN(Cc4ccc5c(c4)OCO5)CC3)n2)cc1 | 86.8% (active) |
| COc1cc(CN(C)Cc2nc3cc(C(F)(F)F)ccc3c(=O)[nH]2)ccc1OC(F)F | 34.5% |
| Cc1cccc(N2CCN(C(=O)c3ccccc3NC(=O)C3CCCCC3C(=O)O)CC2)c1 (stereo not given) | 13.9% |
| COc1cc(NC(=O)c2cncc(-c3ccc(C#N)cc3)c2)cc(C(=O)Nc2cccc(C(F)(F)F)c2)c1 | 22.1% |

| SMILES | inhibition |
| --- | --- |
| CC(=O)Nc1nonc1-c1nc2ccccc2n1Cc1ccccn1 | 33.7% |
| Nc1nnn(CC(=O)N/N=C/c2ccc(O)cc2)n1 | -8.23% |
| COC(=O)c1c(C)oc(C)c1S(=O)(=O)NCc1ccc(Cl)cc1 | 30.1% |
| CCS(=O)(=O)Nc1cccc(-c2cc(-c3ccccc3)c3cc(C)ccc3n2)c1 | 78.8% (active) |
| CCc1ccc(NC(=O)CS(=O)CC(=O)NCCCc2ccccc2)cc1 (stereo not given) | 75.9% (active) |
| NC1=NC(=O)C(Cc2cccc(Cl)c2Cl)S1 (stereo not given) | -11.3% |
| Cn1c(=O)oc2cc(S(=O)(=O)N3CCC(C(=O)Nc4ccc(OC(F)(F)F)cc4)CC3)ccc21 | 12% |
| Cn1nc(C(C)(C)C)c(NC(=O)c2sccc2Cl)c1C(C)(C)C | 3.22% |
| NC(=O)c1sc2nc3c(c(-c4ccccc4)c2c1N)CCC3 | 70.9% (active) |
| CCCc1ccc(-c2csc(NC(=O)Cc3cccs3)n2)cc1 | 12.1% |
| CCCCCn1c(SCCC(C)C)nc2c1c(=O)[nH]c(=O)n2C | 97.9% (active) |
| CCOC(=O)c1c(-c2ccc(C)cc2)csc1/N=C(\C)C1=C(O)c2ccccc2C1=O | 3.26% |
| CC(C)(C)NC(=O)NC(=O)COC(=O)C1(C)CC1(Cl)Cl (stereo not given) | 6.38% |
| OC(CNCC1CCCO1)Cn1c2ccc(Br)cc2c2cc(Br)ccc21 (stereo not given) | 108% (active) |
| Clc1ccc(Nc2nc(-c3cccs3)cs2)nc1 | 99.5% (active) |
| Cc1ccc(C)c2c1cc(C)c1nnc(SCC(=O)Nc3cccc(C(=O)O)c3)n12 | -9.73% |
| Cn1c(SCC(=O)Nc2ccc(Cl)cc2)nc(O)cc1=O | -3.96% |
| CCCCN(CCCC)CC(O)Cn1c2ccccc2c(=O)c2ccccc21 (stereo not given) | 11% |
| CCCCc1nc(NCCN)c(C#N)c2c1CSC(C)(C)C2 | 101% (active) |
| COc1ccc(Cn2c(C)c(C)c(C#N)c2NC(=O)Nc2ccc(F)cc2)cc1 | 94.3% (active) |

| SMILES | inhibition |
| --- | --- |
| Cc1noc(C)c1S(=O)(=O)N1CCCC(C(=O)Nc2nccs2)C1 (stereo not given) | 11.8% |
| Clc1ccc(C[n+]2cc(-c3ccc(Cl)cc3)n3c2CCC3)cc1 | -2.43% |
| COc1cc(/C=N/O)cc(Br)c1OCc1cccc(Cl)c1 | 108% (active) |
| COc1ccc(-c2nc(-c3ccccc3)no2)c(OC)c1 | 81.4% (active) |
| CC1CC(=O)Nc2ccccc2N1S(=O)(=O)c1cccs1 (stereo not given) | 4.64% |
| COc1ccc(Cl)cc1C(=O)NNC(=O)c1nc2nc(C)cc(C)n2n1 | 11.4% |
| O=C(NCc1ccco1)C1CCCN1S(=O)(=O)c1ccccc1C(F)(F)F (stereo not given) | 14.3% |
| OC(c1nc2ccccc2[nH]1)C(O)C(O)C(O)c1nc2ccccc2[nH]1 (stereo not given) | 4.88% |
| Cc1ccc(OCC(=O)c2cc(C)n(Cc3ccco3)c2C)c([N+](=O)[O-])n1 | 31% |
| Cc1cc(C(=O)CSc2nc(N)cc(=O)[nH]2)c(C)n1Cc1ccco1 | 3.96% |
| Cc1ccccc1N1CCN(Cc2nc(Cc3ccccc3F)no2)CC1 | -7.61% |
| Nc1c(C(=O)c2cccs2)sc2nsc(SCCN3CCCCC3)c12 | -55.6% |
| Cc1c(-c2ccccc2)n[nH]c1C(=O)N=Nc1c(O)[nH]c2ccccc12 | 106% (active) |
| N#CC1=C(N)Oc2c(ccc3cccnc23)C1c1ccncc1 (stereo not given) | -1.42% |
| Cn1nc(C(F)(F)F)cc1-c1ccc(/C=C(\C#N)C(=O)c2cccc(C(F)(F)F)c2)s1 | -6.02% |
| CN=C1C=C/C(=N/N=c2\ccn(O)cc2C)C=C1C | -15.3% |
| FC(F)(F)c1nnc2ccc(N3CCN(c4ccccc4)CC3)nn12 | 49.9% |
| CCN1CCN(c2nc(Nc3cc(OC)ccc3OC)nc(Nc3cc(OC)ccc3OC)n2)CC1 | -5.76% |
| O=c1c2cc(-c3ccccc3)sc2nc2n1N=C(c1cccs1)CS2 | -4.25% |
| O=c1c2ccccc2nc(CSc2nnnn2-c2ccccc2)n1-c1ccccc1 | 32.4% |
